Bioassay records from PubChem BioAssay.
Most compounds without a hit are left out; they make up all but 19% or so of the library.
IL-1B inflam inh: blocks inflammasome-driven IL-1 beta release | THP-1 LPS/ATP IL-1B secretion, AlphaLISA, 16 h; hits give low values | AID 743279 | activity change, % at 57.5 µM | 4.7% of 360,000 active; in the data active means activity change below about -50%; inconclusive means mostly about -30% to -49%
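THP-1 cells pretreated 1 hr with compounds (up to 57.5 uM final), then stimulated with LPS (250 ng/mL final) plus ATP (1.25 mM final); secreted IL-1B measured by AlphaLISA after 16 hr, decreased signal indicating inhibition.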
ELG1 repair inh: inhibitors of ELG1-dependent DNA repair in HEK293T cells; HEK293T ELG1-luciferase reporter, luminescence, 16 h; DNA damage induced by 5-fluorouridine; Potency, µM (series often up to 46.1 µM), hits mostly inhibitors; 2.3% of 330,000 active; AID 504467; further: nearly all actives have a fitted effect of over 55% in size
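Quantitative HTS, concentration-response format. 2,000 cells/well co-treated with 5-fluorouridine and compound, 16 hr in 5% CO2 at 37 °C; ONE-Glo luminescence read after 30 min.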
DT40 TDP1 no CPT: qHTS for Inhibitors of human tyrosyl-DNA phosphodiesterase 1 (TDP1): qHTS in cells in absence of CPT; DT40 Tdp1-/- hTDP1 cells, no CPT, ATP luminescence, 48 h; Potency, µM (highest dose often 46.2 µM), most hits filed as inhibitors; 15% of 420,000 active; AID 686978, 2013; further: nearly all actives have a fitted effect of over 55% in size
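Camptothecin absent (DMSO only). Human TDP1-complemented DT40 knockout cells, 400 cells/well, 37 °C for minimum 48 hr; ATP measured via CellTiter-Glo, 30 min dark incubation, luminescence.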
DT40 TDP1 CPT: DT40-hTDP1 cell growth loss with CPT. Potency, µM (highest dose often 46.2 µM), usual class: inhibitors. chicken DT40 Tdp1-/-;hTDP1 cells + 20 nM CPT, ATP luminescence, 48 h. 12% of 420,000 active. AID 686979; further: nearly all actives have a fitted effect of over 55% in size
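Chicken DT40 Tdp1-/- cells stably complemented with human TDP1 were seeded at 400 cells/well in medium containing 20 nM camptothecin, exposed to pin-transferred compounds, and grown at 37 °C for at least 48 hr. Viability was read as ATP luminescence.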
HT1080 IDH1KD tx: toxicity to HT-1080 IDH1 knockdown cells (counter line) | AID 686971 | 2% of 360,000 active | Potency, µM (series often up to 46.1 µM), hits mostly cytotoxic | HT-1080 IDH1 knockdown viability, ATP luminescence, 48 h
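Using the IDH1-knockdown HT-1080 line run in the same batch and compound series as the NT line, viability after 48 h at 37 °C was determined by CellTiter-Glo luminescence and expressed as % activity.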
HT1080NT lethal: kills 2HG-producing HT-1080-NT fibrosarcoma cells | Potency, µM (doses to about 46.1 µM), hits mostly cytotoxic | HT-1080-NT fibrosarcoma viability, CellTiter-Glo ATP luminescence, 48 h | 1.6% of 360,000 active;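 further: NT is the 2HG producing partner of a matched IDH1 knockdown line; nearly all actives have a fitted effect of over 55% in size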
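Compounds were tested in concentration-response format on HT-1080-NT cells for 48 hours at 37 degrees C. Cell viability came from CellTiter-Glo luminescence; curves were classified by r2, response magnitude and activity.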
Numbers stand for hits; . = inactive; ? = inconclusive; / = no result shown. Unless noted, the call rests on the fitted dose curve; in most records, active means well fitted curve in the direction sought with a large enough effect; inconclusive means small, poorly fitted or top-dose-only effect, or another doubt; inactive means no such curve, though single readings can be large; an effect the other way counts as inactive or inconclusive.

SMILES	IL-1B inflam inh	ELG1 repair inh	DT40 TDP1 no CPT	DT40 TDP1 CPT	HT1080 IDH1KD tx	HT1080NT lethal
CN(C)c1nc(C#N)nc(N2CCOCC2)n1	.	.	?	?	.	.
COc1ccc(OCc2nnc(SCC(=O)Nc3nnc(C4CC4)s3)n2C)cc1	.	.	.	.	.	.
O=C(OCCc1ccccc1)c1cc(O)c(O)c(O)c1	.	?	23µM	18µM	.	.
Cc1ccc(CNc2nc(-c3ccco3)nn2C(=O)c2ccccc2[N+](=O)[O-])cc1	/	/	18µM	?	/	/
CCOc1cc(C=O)cc(Cl)c1OCC(N)=O	.	.	18µM	?	.	.
CCn1c(N2CCN(CC(=O)c3c(C)n(C)c4ccccc34)CC2)nc2c1c(=O)[nH]c(=O)n2C	-70.7	?	?	?	.	.
O=C(Cn1c(=O)oc2cc(S(=O)(=O)N3CCCC3)ccc21)NC1CCCCC1	.	.	.	.	.	.
CNNCc1ccc(C(=O)NC(C)C)cc1	.	/	?	?	.	.
Cn1cc([N+](=O)[O-])c(C(=O)Nc2nc(-c3ccc(Cl)cc3)cs2)n1	-120.4	2.06µM	?	?	3.26µM	2.91µM
CCNc1nc(NCC)nc(N(C#N)CCOc2ccccc2)n1	.	.	.	?	.	.
CCc1nc2ccc(C(=O)NCCc3ccccn3)cn2c1N(C)CCC(C)C	.	/	26µM	?	.	.
Cc1cc(C)c2c(=O)cc(C(=O)NCc3ccc(S(N)(=O)=O)cc3)oc2c1	/	/	?	.	/	/
Cc1c2cnn(CC(=O)N3CCOCC3)c(=O)c2c(C)n1Cc1ccccc1F	.	.	.	.	.	.
CCC(=O)N1c2nc(C(C)C)nn2C2(CCCCC2)[C@@H]2CCCC[C@@H]21	/	/	4.1µM	8.2µM	/	/
CC1CCc2c(sc(NC(=O)c3cc(-c4cccc(Cl)c4)on3)c2C(N)=O)C1 (stereo not drawn)	/	/	.	.	/	/
CCN1CCN(CCc2nc3cc(NC(=O)COc4ccc(Cl)cc4)ccc3n2C)CC1	?	.	?	?	.	.
Nc1c(C(=O)Nc2nc3ccccc3s2)sc2nc(-c3cccs3)ccc12	-114	?	21µM	12µM	18µM	?
CCc1nc2ccc(C(=O)NCc3ccc(OC)cc3)cn2c1N(C)CCC(C)C	?	/	23µM	?	?	?
CC(C)c1ccc(CNCCSc2nnnn2-c2ccccc2)cc1	/	/	25.9µM	16.4µM	/	/
COc1ccc(NC(=S)NCCc2ccccc2OC)c(OC)c1	.	.	?	?	.	.
CCOC(=O)C1=C(COC(=O)Cc2ccccc2)NC(=O)NC1C (stereo not drawn)	.	.	.	.	.	.
CN1C(C(=O)Nc2ccc(F)cc2F)=CC(c2ccco2)=NS1(=O)=O	.	.	.	?	.	.
CC(=O)Oc1cccc(N2C(=O)c3ccc(C(=O)O)cc3C2=O)c1	.	.	.	.	.	.
CCOC(=O)c1cc(-c2ccccc2)n(CC(=O)NC(C)c2ccccc2)c1C (stereo not drawn)	/	/	9.2µM	18.4µM	/	/
COc1cc(/C=C(\C#N)c2nc3ccccc3[nH]2)c([N+](=O)[O-])cc1OCc1ccccc1	.	.	18µM	23µM	.	.
SMILES	IL-1B inflam inh	ELG1 repair inh	DT40 TDP1 no CPT	DT40 TDP1 CPT	HT1080 IDH1KD tx	HT1080NT lethal
CCOC(=O)C1=C(N)n2c(s/c(=C\c3ccco3)c2=O)=C(C(=O)OC(C)C)C1c1ccco1 (stereo not drawn)	.	?	21µM	?	.	.
CCOC(=O)C1CCCN(C(=O)Cn2ncn3c(cc4sc(CC)cc43)c2=O)C1 (stereo not drawn)	/	/	?	21µM	/	/
C=C(c1cn(C(C)=O)c2ccccc12)c1cn(C(C)=O)c2ccccc12	.	/	?	23.1µM	.	.
O=S(=O)(Oc1ccccc1-c1ccccc1)c1ccccc1	.	/	?	.	.	.
CCCc1nnc(NC(=O)CSc2nc3ccccc3[nH]2)s1	-109	.	?	?	.	.
COc1ccc(-c2nc3ccc(Cl)cn3c2Cc2cccc(Cl)c2)cc1OC	.	/	?	?	.	.
O=C1CCC(C(=O)N2CCN(c3ccccc3)CC2)CN1Cc1ccc(Cl)cc1 (stereo not drawn)	.	/	?	?	.	.
COc1ccc(CCN2CCC(CNC(=O)c3cnn(-c4ccccc4)c3C3CCN(C(=O)OC(C)(C)C)CC3)CC2)cc1	/	/	8.2µM	12µM	/	/
COc1ccc(O)c(/C=N/NC(=O)c2cccc(N3CCCC3=O)c2)c1	.	.	3.3µM	5.2µM	?	?
COc1ccc(S(=O)(=O)N2CCN(C(=O)CC3CC4CCC3C4)CC2)cc1 (stereo not drawn)	?	.	?	.	.	.
N#CCCn1cc(/C=N/NC(N)=S)c(-c2ccc(-c3ccccc3)cc2)n1	.	26µM	4.1µM	?	.	?
CC1=C(C(=O)Nc2ccccc2)C(c2ccncc2)n2nc(SCc3ccccc3)nc2N1 (stereo not drawn)	/	/	.	.	/	/
CCOc1ccccc1NC(=O)c1c(NCc2ccc(C)o2)sc2c1CCCCC2	/	/	2.9µM	4.6µM	/	/
CCCCCOc1ccc2oc(=O)c3c(c2c1)CCCN3C(=O)CN1CCCC(C(=O)OCC)C1 (stereo not drawn)	.	.	?	?	23µM	?
Cc1ccccc1NC(=S)NCc1ccccc1	.	.	23µM	29µM	.	.
Cc1ccc(NC(=O)C2=CC(c3ccc4c(c3)OCO4)=NS(=O)(=O)N2C)cc1	/	/	.	.	/	/
CCOc1ccc2nc(NC(=O)NC3CCCCC3)sc2c1	.	?	21µM	?	.	.
CC(/C=C/c1ccco1)=N/NC(=O)Cc1cccs1	.	.	4µM	7.1µM	.	.
COc1cccc(NS(=O)(=O)NC(=O)c2c(C)[nH]c3ccccc23)c1	.	.	.	.	.	.
COc1cccc(NC(=O)CSc2nc3c([nH]c4ccccc43)c(=O)n2-c2cccc(Cl)c2)c1	/	/	.	?	/	/
COC(=O)Cc1ccc(N(Cc2ccccc2F)S(=O)(=O)c2ccc(C)cc2)cc1	.	.	18µM	21µM	.	.
Cc1ccc(Sc2c([N+](=O)[O-])ncn2C)cc1	.	.	?	20.6µM	.	.
